High-throughput results (PubChem BioAssay)
Only some compounds are listed: those with a hit (about 7.9% of all), similar ones and a draw of the others.
LASV entry inh: inhibitors of Lassa virus binding or cell entry | Potency, µM (highest dose often 37.9 µM), for inactives: at the highest dose activity change, negative = inhibition, usual class: inhibitors | AID 540256 | Lassa virus pseudotype entry inhibition, cell reporter | 300,000 tested, 1.2% active; calls by dose curve; tested in HEK293 cells; note: potency is the fitted concentration of half-maximal effect; nearly all actives have a fitted effect of over 50% in size
HCV inhibitor: blocks hepatitis C virus | 340,000 tested, 3.4% active | AID 651820 | Potency, µM (highest dose often 41.8 µM), for inactives: top-dose activity change, negative = inhibition, most hits filed as inhibitors | Huh7.5.1 HCVcc-Cre infection, luciferase reporter, 44 h; active = well fitted inhibition curve with a large enough effect; inconclusive = small, poorly fitted or top-dose-only effect, or another doubt; inactive = no such curve, though single readings can be large or run the other way; note: potency is the fitted concentration of half-maximal effect
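1,000 cells/well; 4 h culture; + compound; + HCVcc-Cre (~0.5 moi); 44 h; luciferase substrate, RT 15 min; read 15 sec.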
HCMV inh: blocks human cytomegalovirus replication | HFF cells, HCMV-luciferase reporter, 72 h; active compounds read low | activity change, negative = inhibition, % at 57.5 µM | 410,000 tested, 4.5% active; in the data active = activity change below about -60%; inconclusive = no clear call, values can overlap the other calls; inactive = above about -39%
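Cell-based, HFFs, 1000 cells/well, 16 h 37C; cpds in DMSO + HCMV-luc, MOI 1 PFU/cell; 72 h 37C; OneGlo luminescence after 5 min RT; norm. to buffer vs Salinomycin 10uM.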
MARV entry inh: Marburg virus entry inhibition. Marburg virus pseudotyped entry inhibition, cell reporter. Potency, µM (highest dose often 37.8 µM), for the others: at the highest dose activity change, negative = inhibition, actives largely listed as inhibitors. 300,000 tested, 1.8% active; calls by dose curve; tested in HEK293 cells; note: potency is the fitted concentration of half-maximal effect
FMDV inh: antivirals against foot and mouth disease virus; FMDV antiviral cell-based qHTS; Potency, µM (doses to about 57.9 µM), for the others: at the top dose activity change, negative = inhibition, hits mostly inhibitors; 410,000 tested, 1.2% active; AID 1159524; calls by dose curve; tested in HEK293T cells; note: read-out not given here; potency is the fitted concentration of half-maximal effect; nearly all actives have a fitted effect of over 45% in size
* hit, by the source's call; ? = inconclusive; / = no result shown; + = active, no number; [ ] = another dose, or the depositor's remark. % is set by controls: 0 for no effect and ±100 for the full control effect.

SMILES | LASV entry inh | HCV inhibitor | HCMV inh | MARV entry inh | FMDV inh
Cc1nc(Nc2cccc(O)c2)c2oc3ccccc3c2n1 | / | 12.6µM* | 78.1 | / | -22.7%
CCOc1ccc(Nc2nc(NCC3CCCO3)c3ccccc3n2)cc1 (stereo not drawn) | ? | ? | -30.8 | ? | 25.1µM*
O=[N+]([O-])c1ccc(O)c(Nc2ncnc3ccccc23)c1 | 9.7% | -21.1% | 53.0 | 4.3% | 0.6%
Cc1ccc(CCNC(=O)c2ccc(Nc3nc4ccccc4n4nnnc34)cc2)cc1 | 2.3%[46.1 µM] | / | -3.0 | 2.0%[46.1 µM] | 13.4%
O=c1c2ccccc2nc(/C=C/c2ccc3c(c2)OCO3)n1-c1cccc(O)c1 | ? | -11.4% | ? | 1.5% | -21.6%
O=C(c1ccc(C(F)(F)F)cc1)C1CCCN(Cc2ccc(CO)o2)C1 (stereo not drawn) | / | -8.9% | -37.1 | / | -5.2%
CCOC(=O)N/N=C1\C[C@@H](O)[C@@H](O)[C@@H]2[C@@H]3C(=O)N(c4ccc(F)cc4F)C(=O)[C@@H]3CC[C@@H]12 | / | / | / | -21.5%[14.2 µM] | /
CC1(c2ccc(Cl)cc2)CC(C)(C)N(C(=O)c2ccccc2)c2ccccc21 (stereo not drawn) | 2.4%[46.1 µM] | / | -82.7* | 18.0%[46.1 µM] | ?
c1ccc(-c2nc(NCC3CCCO3)c3ccccc3n2)nc1 (stereo not drawn) | ? | ? | -97.4* | ? | -28.8%
CCN1C(=O)[C@@H]2[C@H]3[C@H](O)[C@H](O)CC(=NO[C@H](C)c4cn([C@H](CO)Cc5ccccc5)nn4)[C@@H]3CC[C@H]2C1=O | 25.3%[14.3 µM] | / | / | -10.9%[14.2 µM] | /
COc1ccc(-c2cc(-c3ccccc3)c(C#N)c(S(C)(=O)=O)n2)cc1 | ? | 25.9% | -65.7* | ? | 39.8µM*
COc1ccc(NC(=O)CC2C(=O)N(C)C(=S)N2CCc2ccccc2F)cc1 (stereo not drawn) | ? | ? | ? | ? | 0.0%
CCc1ccc2[nH]c(=O)c(CN(Cc3ccccc3)C(=O)Nc3ccccc3OC)cc2c1 | -19.7% | 2.51µM* | ? | ? | -17.3%
COc1cc(OC)cc(C(=O)NNC(=O)c2ccccn2)c1 | ? | ? | -97.8* | ? | -6.5%
COc1ccc(NC(=O)C(=O)NCCc2csc(-c3ccc(Cl)cc3)n2)cc1OC | 4.4%[46.1 µM] | / | 14.1 | / | -30.1%
S=C(NCc1ccco1)Nc1ccc(Br)cc1Cl | 8.1% | -2.6% | -28.5 | -14.5%[46.1 µM] | 58.9%
O=C(Nc1ccc(SC(F)F)cc1)c1cc(-c2ccc3c(c2)OCCO3)on1 | ? | / | -66.4* | -19.1%[46.1 µM] | ?
O=C(Nc1ccc(C(=O)Nc2ccc(C(=O)Nc3ccc(S(=O)(=O)O)c4cc(S(=O)(=O)O)cc(S(=O)(=O)O)c34)cc2)cc1)Nc1ccc(C(=O)Nc2ccc(C(=O)Nc3ccc(S(=O)(=O)O)c4cc(S(=O)(=O)O)cc(S(=O)(=O)O)c34)cc2)cc1 | / | / | / | / | -7.1%
S=C(NCC1CCCO1)N1CCN(c2nc(-c3ccc(Cl)cc3)cs2)CC1 (stereo not drawn) | ? | ? | -63.2* | ? | 15.8µM*
O=C(Nc1nc(-c2ccccn2)cs1)c1ccc(-c2ccccc2F)o1 | / | ? | -70.2* | / | 11.7%
COc1ccc(-n2cc(CNC3CCC(O)CC3)c(-c3cccc(F)c3)n2)cc1 (stereo not drawn) | -17.3% | -8.5% | -27.4 | 17.8µM* | -13.5%
COc1ccc(CCNC(=O)c2ccc3c(c2)sc2nc(-c4ccccc4)cn23)cc1OC | -7.1%[46.1 µM] | / | / | / | -7.8%
C[C@H]1[C@@H](NS(=O)(=O)c2ccc(Br)cc2)CC[C@@]23CCCN2C(=O)CCC[C@@H]13 | / | / | 4.2 | / | /
CC1(c2ccccc2)CC(C)(C)N(C(=O)C2CCCO2)c2ccccc21 (stereo not drawn) | -7.2% | ? | -27.9 | 18.3µM* | /
COC(=O)C1=C(c2ccc(OC(F)(F)F)cc2)C[C@@H]2CC[C@H]1N2C(=O)NCc1cccc2ccccc12 | / | 10µM* | -12.1 | / | 12.6µM*
SMILES | LASV entry inh | HCV inhibitor | HCMV inh | MARV entry inh | FMDV inh
Nc1nonc1-n1nnc(C(=O)N/N=C/c2ccc(OCc3ccc(F)cc3)cc2)c1COc1ccccc1 | / | ? | -73.1* | / | -12.9%
COC(=O)c1sc2ccccc2c1S(=O)(=O)N1CCN(c2ccc(C(C)=O)cc2)CC1 | 3.6%[46.1 µM] | / | 30.2 | / | -17.4%
O=C(c1cccn1-c1nnc(N2CCCC2)s1)N1CCN(c2ccc(Cl)cc2)CC1 | 17.5%[46.1 µM] | / | 0.0 | / | -26.5%
O=C(COc1ccc(F)cc1)Nc1nc(-c2ccccn2)cs1 | 5.5% | ? | -25.1 | -5.6% | -16.4%
Cc1cccc(Cn2ccc(-c3ccc(Cl)cc3)c(C#N)c2=O)c1 | 3.5% | -5.8% | -37.8 | -11.5% | -15.8%
CN(C)c1ccc(/C=N/n2ncc3ccccc32)cc1 | 13µM* | ? | / | 10.3µM* | /
COc1ccc(CNc2nc(-c3c(C)noc3C)nc3ccccc23)c(OC)c1 | / | / | / | / | -13.5%
CSC1SCC2C(=O)N(C)C(C(C)C)C(=O)OCC(NC(=O)c3cnc4ccccc4n3)C(=O)NC(C)C(=O)N(C)C1C(=O)N(C)C(C(C)C)C(=O)OCC(NC(=O)c1cnc3ccccc3n1)C(=O)NC(C)C(=O)N2C (stereo not drawn) | ? | ? | -98.9* | ? | 0.0%
COC(=O)C1CCN(Cc2ccc3c(c2)CN(C(=O)c2cc(C4CC4)on2)CCO3)CC1 | / | / | / | / | -15.3%
CCc1ccc2[nH]c(=O)c(CN(CCN(C)C)C(=O)Nc3ccccc3OC)cc2c1 | -13.3% | -6.5% | -12.9 | -23.9% | -5.3%
Cc1ccc(CCNC(=O)c2cccc(Nc3nc4ccccc4nc3-n3nc(C)cc3C)c2)cc1 | 1.1%[46.1 µM] | / | -1.0 | 4.8%[46.1 µM] | 3.9%
COc1cccc(NC(=O)CSc2nccn2Cc2ccc3c(c2)OCO3)c1 | 12.8%[46.1 µM] | / | 30.1 | / | 4.8%
COc1ccc(-c2ccnc(-n3ncc(C(=O)NC(C)(C)CO)c3C3CC3)n2)cc1F | / | / | / | / | 42.5%
Nc1nonc1-n1nnc(C(=O)N/N=C/c2ccncc2)c1-c1cccs1 | 5.0%[46.1 µM] | 12.3% | + | 2.0%[46.1 µM] | 26.1%
CCCOC(=O)c1cccc(NC(=O)COc2ccc([N+](=O)[O-])cc2)c1 | -9.6% | ? | -4.5 | -34.4% | 25.1µM*
CCCC(=O)N1c2nc(C(C)C)nn2C2(CCCCC2)[C@@H]2CCCC[C@@H]21 | 18.8%[46.1 µM] | / | -75.3* | -15.6%[46.1 µM] | -6.0%
CN(Cc1ccccc1)c1ccc(-c2nc(-c3ccccn3)no2)cc1[N+](=O)[O-] | -5.2%[46.1 µM] | / | 45.1 | 11.4%[46.1 µM] | 5.0%
O=C(NC1CCCCC1)N(Cc1cc2cc3c(cc2[nH]c1=O)OCCO3)C1CCCCC1 | 10.6% | 11.2µM* | -80.4* | ? | -2.5%
COc1ccc(-n2c(/C=C/c3ccc(O)c(OC)c3)nc3ccccc3c2=O)cc1 | / | 11.2µM* | -99.1* | / | -21.6%
Nc1nc(NCC2CCCO2)nc(Nc2ccccc2)c1[N+](=O)[O-] (stereo not drawn) | -17.6% | -18.7% | -16.6 | -0.1% | 0.0%
CCOC(=O)c1sc(NC(=O)c2ccncc2)c(C#N)c1C | 16.7% | ? | -68.4* | ? | ?
Cc1ccc(CNC(=O)CCCCCn2c(=O)c3sccc3n(CC(=O)N(C)c3ccccc3)c2=O)cc1 | ? | / | -12.7 | ? | -11.7%
CC(/C=N/N1CCN(Cc2ccccc2)CC1)=C\c1ccccc1 | -2.4% | -11.5% | -103.8* | 10.2%[46.1 µM] | -4.9%
C=Cn1cc[n+](CC(=O)c2ccc(Br)cc2)c1 | / | 12.4% | 3.8 | / | 9.5%
Nc1nc(NCC2CCCO2)nc(Nc2ccc(Cl)cc2)c1[N+](=O)[O-] (stereo not drawn) | -7.4% | -9.9% | -68.7* | -19.5%[14.2 µM] | -25.3%
